In PubChem BioAssay:
Values joined by “and” are separate entries in the source; they are usually repeats but may differ in a detail not shown here. Equal values may be shown once. Results filed as inconclusive are left out. Active and inactive are the calls of the source. Unless noted, no cut-off is given here; in the data, nearly all actives have AC50 up to about 26 µM.

Assays:
[1] = Wnt pathway potentiators raising nuclear beta-catenin – imaging, WNT3A-conditioned medium, mouse C2C12, NPC library, primary screen (AID 1117326; in the data active = nuclear beta-catenin stimulation mostly above about 4.2%, no sharp cut-off; inactive = mostly below about 10%; note: reference of the scale not given here); settings: stronger effect = higher value
[2] = stimulators of insulin release from INS-1E, primary screen, cell-based, 5 mM glucose, NPC library (AID 1117329;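 active = compound raises insulin release from rat beta cells at 5 mM glucose, no numeric limit stated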; note: reference of the scale not given here); settings: rat INS-1E insulin secretion, at 10 µM, stronger effect = higher value
[3] = growth inhibition of GSK3B-pretreated HCT116 cells – cell-based, CellTiter-Glo, 0.2 to 20 µM (AID 1117336;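 active = compounds lowering colon cancer cell viability after pretreatment blocking the GSK3B kinase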); settings: HCT116 viability after GSK3B inhibitor, at 20 µM, stronger effect = higher value
[4] = inhibition of endothelial tube formation, primary screen, imaging, VEGF stimulated, CD31 staining, tube area, NPC library (AID 1117340;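 active = compound that reduces growth-factor-driven endothelial tube area in a mixed cell culture, no cutoff stated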); settings: VEGF-stimulated ADSC/ECFC co-culture, at 10 µM, stronger effect = higher value
[5] = GLP1 release stimulators, primary, NCI-H716, NPC library (AID 1117341;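 active = compound raises GLP1 secretion from the human gut endocrine cells, with no numeric limit stated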; note: reference of the scale not given here); settings: NCI-H716 cells, at 10 µM, stronger effect = higher value
[6] = HCT116 colon cancer cell growth inhibition, primary screen, CellTiter-Glo luminescence, NPC library (AID 1117342;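 active = compounds that lower survival of HCT116 colon cancer cells in the luminescence readout, no numeric limit stated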); settings: at 20 µM (top of the series)
[7] = reduced SW480 viability measured with CellTiter-Glo, NPC library, primary (AID 1117343;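 active = compounds that lower viability of the colon cancer cells in the luminescence readout, with no numeric limit stated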); settings: CellTiter-Glo luminescence; at 20 µM (top of the series) unless noted
[8] = NPC library primary testing for decreased DLD-1 cell viability via CellTiter-Glo (AID 1117346;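 active = compounds that lower survival of DLD-1 colon cancer cells in the luminescence readout, no cutoff given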); settings: DLD-1 viability, CellTiter-Glo luminescence; at 20 µM (top of the series)
[9] = viability loss in pontine glioma line – cell-based, SU-DIPG-XIII, MIPE4.0, CellTiter-Glo, qHTS, dose response (AID 1347061; cut-off not given, nearly all actives have AC50 up to about 37 µM;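 note: cells exposed to compound for 48 hours before readout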); settings: CellTiter-Glo ATP luminescence
[10] = viability loss in pontine glioma line – cell-based, JHH-DIPG-1, MIPE4.0, CellTiter-Glo, qHTS, dose response (AID 1347062; cut-off not given, nearly all actives have AC50 up to about 27 µM;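 for AC50: cells exposed to compound for two days before readout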); settings: JHH-DIPG-1 viability, CellTiter-Glo ATP luminescence
[11] = viability loss in pontine glioma line – cell-based, SU-DIPG-IV, MIPE4.0, CellTiter-Glo, qHTS, dose response (AID 1347063; cut-off not given, nearly all actives have AC50 up to about 30 µM;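 note: compound exposure lasted 48 hours before the viability readout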); settings: CellTiter-Glo ATP luminescence
[12] = growth inhibition of DIPG cells – cell-based, MIPE4.0 library, CellTiter-Glo luminescence, qHTS (AID 1347066; cut-off not given, nearly all actives have AC50 up to about 30 µM;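 note: cells exposed to compound for 48 hours before readout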); settings: SU-DIPG-VI viability, CellTiter-Glo ATP luminescence
[13] = JHH-DIPG-1 glioma cell viability, MIPE5.0 library, CellTiter-Glo luminescence, qHTS (AID 1347067); settings: JHH-DIPG-1 glioma viability, CellTiter-Glo ATP luminescence;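 note: cells exposed to compound for 48 hours before readout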
[14] = growth inhibition of DIPG cells – cell-based, MIPE5.0 library, qHTS (AID 1347068; cut-off not given, nearly all actives have IC50 up to about 30 µM;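 for IC50: cells exposed to compound for 48 hours before viability readout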); settings: SU-DIPG-XXV viability
[15] = viability loss with induced miR-34 in A549 – imaging, A549 dox-inducible miR-34, nuclei and caspase counts, primary screen (AID 1347080;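 active = compounds whose cell count with miR-34 switched on is under 0.7 times the count with it off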); settings: A549 miR-34 inducible, Hoechst nuclei count, 48 h
[16] = galactose survival enhancers in mitochondrial complex I cybrids – cell-based, galactose medium, ATP luminescence, primary screen (AID 1645843;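 active = z-score of at least 1.8 in each of two replicates, scored against plate mean and spread of sample wells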;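 note: positive z means more ATP and so rescue of galactose-driven cybrid death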); settings: complex I mutant cybrid cells, 72 h, stronger effect = higher value
[17] = viability loss in pontine glioma line – cell-based, SU-DIPG-XXV, MIPE5.0, CellTiter-Glo, qHTS, dose response (AID 1347065); settings: CellTiter-Glo ATP luminescence;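 note: cells exposed to compound for 48 hours before ATP readout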
[18] = MELAS cybrid and Rieske KO viability enhancers – cell-based, MELAS cybrids, Rieske KO mouse fibroblasts, CellTiter-Glo, primary screen (AID 1508586;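 active = mean z-score across replicates of 1.96 or higher in either the MELAS or the Rieske mutant cell line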;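 note: z relative to plate mean and SD of compound and empty wells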); settings: low glucose
[19] = P. berghei load reduction in hepatocytes – cell-based, HepG2, luciferase luminescence, HepG2 viability, primary screen (AID 624349; in the data active = parasite load remaining mostly below about 12%, no sharp cut-off; inactive = mostly above about 10%;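 note: 100% = mean of DMSO negative control wells on the same plate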); settings: P. berghei liver stage in HepG2, luciferase luminescence, concentration not given here; parasite load remaining: stronger effect = lower value; viability: measured here: HepG2 viability without parasites
[20] = stronger effect = lower value, cell number ratio, induced over uninduced
[21] = measured here: relative caspase fold change +Dox/-Dox
[22] = measured here: total cells with miR-34 induction, stronger effect = lower value
[23] = measured here: total cells without miR-34 induction
[24] = MELAS cybrid survival, CellTiter-Glo 48 h, stronger effect = higher value
[25] = Rieske KO mouse fibroblast survival, CellTiter-Glo 72 h

CCCCN(CCCC)CC(O)c1cc(Cl)cc2c1-c1ccc(Cl)cc1/C2=C/c1ccc(Cl)cc1 (stereo not drawn)
8560: cell count [15, 23]
8950: cell count [15, 22]
inactive: nuclear beta-catenin stimulation ([1]; at 10 µM) 0.5% | insulin secretion stimulation [2] -0.3% | viability decrease [3] 9.1% | tube area decrease [4] 25.1% | GLP1 secretion stimulation [5] -3.6% | inhibition of viability [6] 31% | viability decrease (inhibition) [7] 10.6% | viability decrease (inhibition) [8] 14.9% | outcome [9] | outcome [10] | outcome [12] | outcome [14] | fold change [15, 20] 1.04 | z-score [16] 0.075
-0.3%: nuclear beta-catenin stimulation ([1]; stimulation, at 2 µM)
active: AC50 [11] 26.4 µM | AC50 [13] 18.6 µM
2.5: fold change [15, 21]

O=C(O)c1ccc(-n2nc(-c3ccccc3O)nc2-c2ccccc2O)cc1
1.1: fold change [15, 21]
4300: cell count [15, 22]
-2.6%: nuclear beta-catenin stimulation ([1]; stimulation, at 2 µM)
4600: cell count [15, 23]
active: viability decrease [3] 112% | tube area decrease [4] 102% | inhibition of viability [6] 112% | viability decrease (inhibition) [7] 130% | viability decrease (inhibition) [8] 93.6% | AC50 [17] 20.9 µM | AC50 [12] 23.5 µM
inactive: nuclear beta-catenin stimulation ([1]; at 10 µM) 28.8% | insulin secretion stimulation [2] 0.8% | GLP1 secretion stimulation [5] 7.6% | outcome [10] | fold change [15, 20] 0.936 | z-score [18, 24] -0.00061
-0.754: z-score [18, 25]

N[C@@H](Cc1c[nH]c2ccc(O)cc12)C(=O)O
3.9%: nuclear beta-catenin stimulation ([1]; stimulation, at 2 µM)
10300: cell count [15, 22]
0.787: fold change [15, 21]
9860: cell count [15, 23]
inactive: nuclear beta-catenin stimulation ([1]; at 10 µM) 1.6% | insulin secretion stimulation [2] 2.1% | viability decrease [3] -0.3% | tube area decrease [4] 1.7% | GLP1 secretion stimulation [5] 3.1% | inhibition of viability [6] 2.5% | viability decrease (inhibition) [7] -17.1% | viability decrease (inhibition) [8] -5.7% | outcome [9] | outcome [11] | outcome [17] | outcome [12] | outcome [13] | outcome [14] | fold change [15, 20] 1.04 | z-score [16] 0.37

C=CC(=O)Nc1cc2c(Nc3ccc(F)c(Cl)c3)ncnc2cc1OCCCN1CCOCC1
inactive: insulin secretion stimulation [2] 1.6% | GLP1 secretion stimulation [5] 2.8%
active: nuclear beta-catenin stimulation ([1]; at 10 µM) 45.9% | viability decrease [3] 108% | tube area decrease [4] 43.3% | inhibition of viability [6] 112% | viability decrease (inhibition) [7] 130% | viability decrease (inhibition) [8] 101% | AC50 [10] 18.7 µM | AC50 [11] 5.9 µM | AC50 [17] 6.61 µM | AC50 [12] 14.8 µM | AC50 [13] 9.34 µM | IC50 [14] 5.25 µM
9.2%: nuclear beta-catenin stimulation ([1]; stimulation, at 2 µM)

NCCCC(N)(C(=O)O)C(F)F (stereo not drawn)
inactive: nuclear beta-catenin stimulation ([1]; at 10 µM) -0.1% | insulin secretion stimulation [2] -2.2% | viability decrease [3] 6.2% | tube area decrease [4] -6.3% | GLP1 secretion stimulation [5] 2.8% | inhibition of viability [6] 12.2% | viability decrease (inhibition) [8] 36% | outcome [10] | outcome [11] | outcome [17] | outcome [13] | outcome [14] | fold change [15, 20] 1.13 | z-score [16] 0.11
0.834: fold change [15, 21]
-0.3%: nuclear beta-catenin stimulation ([1]; stimulation, at 2 µM)
7470: cell count [15, 23]
8420: cell count [15, 22]
active: viability decrease (inhibition) [7] 65.3%

O=P(O)(O)C(O)(Cn1ccnc1)P(=O)(O)O
10900: cell count [15, 23]
9230: cell count [15, 22]
1%: nuclear beta-catenin stimulation ([1]; stimulation, at 2 µM)
1.6: fold change [15, 21]
-0.459 and -1.13: z-score [18, 25]
inactive: parasite load remaining [19] 30.2% | nuclear beta-catenin stimulation ([1]; at 10 µM) 0.4% | insulin secretion stimulation [2] 0.2% | viability decrease [3] -1.1% | tube area decrease [4] 8.6% | GLP1 secretion stimulation [5] -0.1% | inhibition of viability [6] 16.4% | viability decrease (inhibition) [7] 32.9% | viability decrease (inhibition) [8] 17.2% | outcome [9] | outcome [10] | outcome [17] | outcome [12] | outcome [13] | outcome [14] | fold change [15, 20] 0.851 | z-score [18, 24] -0.129 and 0.228 | z-score [16] 0.405
130%: viability [19]

CC(C)(C)C(=O)Oc1ccc(S(=O)(=O)Nc2ccccc2C(=O)NCC(=O)O)cc1
inactive: nuclear beta-catenin stimulation ([1]; at 10 µM) 0.7% | insulin secretion stimulation [2] 0% | tube area decrease [4] -2.9% | GLP1 secretion stimulation [5] 0.3% | inhibition of viability [6] 24.1% | viability decrease (inhibition) [8] 3.4% | outcome [9] | outcome [10] | outcome [14] | fold change [15, 20] 1.07 | z-score [16] 0.85
active: viability decrease [3] 66% | viability decrease (inhibition) [7] 70%
10600: cell count [15, 22]
9900: cell count [15, 23]
1.7%: nuclear beta-catenin stimulation ([1]; stimulation, at 2 µM)
1.11: fold change [15, 21]

O=c1cc(O)c(Cl)c[nH]1
-0.5%: nuclear beta-catenin stimulation ([1]; stimulation, at 2 µM)
inactive: nuclear beta-catenin stimulation ([1]; at 10 µM) -0.6% | insulin secretion stimulation [2] -1.9% | viability decrease [3] 28% | tube area decrease [4] -18.9% | GLP1 secretion stimulation [5] -0.1% | inhibition of viability [6] 27.8% | viability decrease (inhibition) [8] 12.9% | outcome [9] | outcome [17] | outcome [12] | outcome [13] | outcome [14] | fold change [15, 20] 0.957 | z-score [18, 24] -0.106
-0.13: z-score [18, 25]
8380: cell count [15, 23]
active: viability decrease (inhibition) [7] 54.6%
8010: cell count [15, 22]
1.21: fold change [15, 21]
